Key:
Experiment in all cases: DAPPL (digital affinity profiling via proximity ligation, sequencing); 10 mM Tris-HCl pH 7.5, 50 mM NaCl, 1 mM DTT, 4% glycerol, room temperature, 30 min; GST-TFs on glutathione beads, 16-mer random dsDNA library, 0.1% formaldehyde crosslink after washing; high values mean tight binding
Details in all cases: protein: recombinant; tags: N-terminal GST; dsDNA, one strand shown
[1] = target: T1, FLI1 (Homo sapiens, UniProt Q01543 1-452)
T1 sequence: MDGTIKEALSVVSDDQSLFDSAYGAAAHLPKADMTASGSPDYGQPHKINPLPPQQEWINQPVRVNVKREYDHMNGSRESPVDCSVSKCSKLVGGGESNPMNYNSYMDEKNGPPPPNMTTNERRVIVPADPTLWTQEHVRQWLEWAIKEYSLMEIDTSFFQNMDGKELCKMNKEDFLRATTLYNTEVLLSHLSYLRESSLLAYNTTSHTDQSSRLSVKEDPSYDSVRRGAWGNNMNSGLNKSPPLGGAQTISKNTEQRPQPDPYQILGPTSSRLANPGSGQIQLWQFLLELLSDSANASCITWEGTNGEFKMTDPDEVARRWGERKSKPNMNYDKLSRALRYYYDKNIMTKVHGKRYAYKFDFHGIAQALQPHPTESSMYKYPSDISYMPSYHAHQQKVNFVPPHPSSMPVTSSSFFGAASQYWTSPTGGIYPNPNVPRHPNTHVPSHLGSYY
Procedure, shortened: (§1)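 Beads coated with glutathione captured GST-fused human transcription factors that had been expressed in yeast, and the factors were then given DNA barcodes and pooled with a tag-only sample. The pools were incubated with 200 nmole of a random double-stranded 16-mer DNA library in Tris/NaCl/DTT/glycerol buffer for 30 min at room temperature, washed, crosslinked with 0.1% formaldehyde and proximity-ligated with BsaI/T4 ligase at 37 °C for 1 h. PCR amplification and Illumina NextSeq500 sequencing came last. Binding signal is each hexamer's read frequency for a factor divided by its frequency for the tag-only sample.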

[2] = target: T2, ELK1 (Homo sapiens, UniProt P19419 1-428)
T2 sequence: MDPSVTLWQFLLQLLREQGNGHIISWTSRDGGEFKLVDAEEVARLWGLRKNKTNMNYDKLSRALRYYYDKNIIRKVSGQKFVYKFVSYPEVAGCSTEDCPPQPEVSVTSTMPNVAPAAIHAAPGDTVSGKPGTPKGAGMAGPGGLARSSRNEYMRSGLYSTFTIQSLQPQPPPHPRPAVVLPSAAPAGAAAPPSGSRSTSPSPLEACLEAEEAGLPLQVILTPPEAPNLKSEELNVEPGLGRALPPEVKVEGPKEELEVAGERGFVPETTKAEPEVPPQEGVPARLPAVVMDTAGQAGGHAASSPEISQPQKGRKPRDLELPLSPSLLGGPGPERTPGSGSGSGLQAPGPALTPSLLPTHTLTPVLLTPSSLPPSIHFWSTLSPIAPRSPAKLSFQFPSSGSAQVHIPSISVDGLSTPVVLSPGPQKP
Procedure, shortened: as §1

[3] = target: T3, GABPA (Homo sapiens, UniProt Q06546 1-454)
T3 sequence: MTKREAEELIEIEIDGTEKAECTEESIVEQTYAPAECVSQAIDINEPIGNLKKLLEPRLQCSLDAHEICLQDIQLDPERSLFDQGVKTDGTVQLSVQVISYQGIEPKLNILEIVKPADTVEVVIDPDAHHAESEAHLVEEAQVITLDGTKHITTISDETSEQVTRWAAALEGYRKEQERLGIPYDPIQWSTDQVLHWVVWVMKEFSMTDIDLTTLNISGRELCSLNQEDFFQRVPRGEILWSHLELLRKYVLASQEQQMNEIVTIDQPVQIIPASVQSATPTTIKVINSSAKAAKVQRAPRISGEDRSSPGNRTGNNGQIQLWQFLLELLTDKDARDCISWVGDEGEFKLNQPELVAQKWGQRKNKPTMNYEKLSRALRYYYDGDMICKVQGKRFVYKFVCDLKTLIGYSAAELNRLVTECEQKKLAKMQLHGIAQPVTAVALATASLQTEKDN
Procedure, shortened: as §1

[4] = target: T4, ERG (Homo sapiens, UniProt P11308 1-479)
T4 sequence: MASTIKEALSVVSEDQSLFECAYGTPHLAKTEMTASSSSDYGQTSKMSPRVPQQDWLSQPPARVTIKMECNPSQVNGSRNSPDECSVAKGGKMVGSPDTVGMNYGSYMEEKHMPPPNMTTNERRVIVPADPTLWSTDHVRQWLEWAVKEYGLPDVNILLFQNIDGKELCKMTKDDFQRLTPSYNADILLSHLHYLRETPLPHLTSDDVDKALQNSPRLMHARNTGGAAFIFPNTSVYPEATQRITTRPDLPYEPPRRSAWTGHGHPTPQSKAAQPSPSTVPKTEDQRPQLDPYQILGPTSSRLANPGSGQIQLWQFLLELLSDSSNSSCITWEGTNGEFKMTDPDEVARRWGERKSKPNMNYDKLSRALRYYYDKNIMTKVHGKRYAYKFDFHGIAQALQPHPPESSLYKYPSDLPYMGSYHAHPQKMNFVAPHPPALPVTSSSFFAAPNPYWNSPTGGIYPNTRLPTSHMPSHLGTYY
Procedure, shortened: as §1

[5] = target: ELF1 (Homo sapiens, UniProt P32519 1-619)
Sequence of ELF1 (P32519 whole entry): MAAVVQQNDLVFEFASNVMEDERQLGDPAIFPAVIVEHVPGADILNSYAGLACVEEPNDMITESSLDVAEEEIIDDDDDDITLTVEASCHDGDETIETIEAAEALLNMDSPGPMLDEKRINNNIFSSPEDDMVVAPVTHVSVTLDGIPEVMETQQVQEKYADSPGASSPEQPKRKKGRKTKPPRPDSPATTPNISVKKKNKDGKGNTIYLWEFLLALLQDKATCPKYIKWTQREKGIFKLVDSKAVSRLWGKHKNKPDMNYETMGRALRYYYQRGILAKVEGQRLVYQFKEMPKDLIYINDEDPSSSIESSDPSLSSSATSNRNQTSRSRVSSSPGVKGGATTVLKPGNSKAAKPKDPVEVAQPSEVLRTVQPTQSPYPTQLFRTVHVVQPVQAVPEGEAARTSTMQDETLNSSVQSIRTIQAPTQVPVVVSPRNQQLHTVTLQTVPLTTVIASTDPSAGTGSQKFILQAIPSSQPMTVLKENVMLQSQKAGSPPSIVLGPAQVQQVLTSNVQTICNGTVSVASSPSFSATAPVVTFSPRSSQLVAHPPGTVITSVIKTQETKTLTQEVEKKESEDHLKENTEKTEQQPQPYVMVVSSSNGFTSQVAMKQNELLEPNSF
Procedure, shortened: as §1

[6] = target: T5, EHF (Homo sapiens, UniProt Q9NZC4 1-300)
T5 sequence: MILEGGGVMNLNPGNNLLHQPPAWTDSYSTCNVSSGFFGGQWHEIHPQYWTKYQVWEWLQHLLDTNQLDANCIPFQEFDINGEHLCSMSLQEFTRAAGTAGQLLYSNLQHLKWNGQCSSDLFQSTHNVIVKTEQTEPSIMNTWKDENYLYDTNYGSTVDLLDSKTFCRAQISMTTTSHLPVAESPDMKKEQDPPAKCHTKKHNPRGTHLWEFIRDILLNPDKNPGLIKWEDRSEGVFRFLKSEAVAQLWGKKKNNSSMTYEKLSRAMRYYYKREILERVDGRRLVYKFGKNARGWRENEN
Procedure, shortened: as §1

[7] = target: SPI1 (Homo sapiens, UniProt P17947 1-270)
Procedure, shortened: as §1

[8] = target: SPIB (Homo sapiens, UniProt Q01892 1-262)
Sequence of SPIB (Q01892 whole entry): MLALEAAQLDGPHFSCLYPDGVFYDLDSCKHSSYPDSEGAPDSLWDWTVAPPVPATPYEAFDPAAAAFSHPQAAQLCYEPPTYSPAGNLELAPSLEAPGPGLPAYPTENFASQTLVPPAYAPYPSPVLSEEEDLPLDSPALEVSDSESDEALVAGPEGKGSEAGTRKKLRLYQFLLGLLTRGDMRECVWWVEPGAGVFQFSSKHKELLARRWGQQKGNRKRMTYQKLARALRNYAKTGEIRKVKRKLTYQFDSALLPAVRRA
Procedure, shortened: as §1

[9] = target: T6, ELK3 (Homo sapiens, UniProt P41970 1-407)
T6 sequence: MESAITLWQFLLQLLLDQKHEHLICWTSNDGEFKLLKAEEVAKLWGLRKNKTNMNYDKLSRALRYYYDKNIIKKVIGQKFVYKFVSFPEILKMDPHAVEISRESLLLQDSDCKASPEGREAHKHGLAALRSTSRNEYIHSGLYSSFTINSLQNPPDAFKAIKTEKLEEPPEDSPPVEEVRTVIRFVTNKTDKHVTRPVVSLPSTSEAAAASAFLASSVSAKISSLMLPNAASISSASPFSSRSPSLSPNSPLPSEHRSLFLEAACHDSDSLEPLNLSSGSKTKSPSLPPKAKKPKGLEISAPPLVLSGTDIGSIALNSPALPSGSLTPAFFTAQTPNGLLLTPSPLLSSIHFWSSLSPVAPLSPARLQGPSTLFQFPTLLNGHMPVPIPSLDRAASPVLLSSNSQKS
Procedure, shortened: as §1

CTGTGC was tested, and the binding signal [1] was 1.09 fold enrichment (6-mer frequency, TF over GST control), the binding signal [2] was 1.18 fold enrichment (6-mer frequency, TF over GST control) and the binding signal [3] was 1.12 fold enrichment (6-mer frequency, TF over GST control). The binding signal [4] was 1.11 fold enrichment (6-mer frequency, TF over GST control), the binding signal [5] was 1.14 fold enrichment (6-mer frequency, TF over GST control) and the binding signal [6] was 1.02 fold enrichment (6-mer frequency, TF over GST control). For the same sequence, the binding signal [7] was 1.02 fold enrichment (6-mer frequency, TF over GST control), the binding signal [8] was 1.13 fold enrichment (6-mer frequency, TF over GST control) and the binding signal [9] was 1.09 fold enrichment (6-mer frequency, TF over GST control).
In the case of CTCTAA, the binding signal [1] is reported as 1.3 fold enrichment (6-mer frequency, TF over GST control), the binding signal [2] is reported as 1.33 fold enrichment (6-mer frequency, TF over GST control) and the binding signal [3] is reported as 1.28 fold enrichment (6-mer frequency, TF over GST control). The binding signal [4] was 1.32 fold enrichment (6-mer frequency, TF over GST control), the binding signal [5] was 1.37 fold enrichment (6-mer frequency, TF over GST control) and the binding signal [6] was 1.41 fold enrichment (6-mer frequency, TF over GST control). For the same sequence, the binding signal [7] was 1.35 fold enrichment (6-mer frequency, TF over GST control), the binding signal [8] was 1.25 fold enrichment (6-mer frequency, TF over GST control) and the binding signal [9] was 1.43 fold enrichment (6-mer frequency, TF over GST control).
In the case of AGCCCC, the binding signal [1] is reported as 1.09 fold enrichment (6-mer frequency, TF over GST control), the binding signal [2] is reported as 1.01 fold enrichment (6-mer frequency, TF over GST control) and the binding signal [3] is reported as 1.11 fold enrichment (6-mer frequency, TF over GST control). The binding signal [4] was 1.06 fold enrichment (6-mer frequency, TF over GST control), the binding signal [5] was 1.05 fold enrichment (6-mer frequency, TF over GST control) and the binding signal [6] was 1.05 fold enrichment (6-mer frequency, TF over GST control). For the same sequence, the binding signal [7] was 1.02 fold enrichment (6-mer frequency, TF over GST control), the binding signal [8] was 1.08 fold enrichment (6-mer frequency, TF over GST control) and the binding signal [9] was 1.07 fold enrichment (6-mer frequency, TF over GST control).
With ATATGG the binding signal [1] was 1.13 fold enrichment (6-mer frequency, TF over GST control), the binding signal [2] was 1.31 fold enrichment (6-mer frequency, TF over GST control) and the binding signal [3] was 1.28 fold enrichment (6-mer frequency, TF over GST control). For the same sequence, the binding signal [4] was 1.36 fold enrichment (6-mer frequency, TF over GST control), the binding signal [5] was 1.26 fold enrichment (6-mer frequency, TF over GST control) and the binding signal [6] was 1.27 fold enrichment (6-mer frequency, TF over GST control). The binding signal [7] was 1.17 fold enrichment (6-mer frequency, TF over GST control), the binding signal [8] was 1.24 fold enrichment (6-mer frequency, TF over GST control) and the binding signal [9] was 1.25 fold enrichment (6-mer frequency, TF over GST control).
TGCCCG was tested, and the binding signal [1] was 1.16 fold enrichment (6-mer frequency, TF over GST control), the binding signal [2] was 1.16 fold enrichment (6-mer frequency, TF over GST control) and the binding signal [3] was 1.24 fold enrichment (6-mer frequency, TF over GST control). The binding signal [4] was 1.19 fold enrichment (6-mer frequency, TF over GST control), the binding signal [5] was 1.2 fold enrichment (6-mer frequency, TF over GST control) and the binding signal [6] was 1.27 fold enrichment (6-mer frequency, TF over GST control). For the same sequence, the binding signal [7] was 1.13 fold enrichment (6-mer frequency, TF over GST control), the binding signal [8] was 1.14 fold enrichment (6-mer frequency, TF over GST control) and the binding signal [9] was 1.12 fold enrichment (6-mer frequency, TF over GST control).
In the case of GCTGTT, the binding signal [1] is reported as 1.04 fold enrichment (6-mer frequency, TF over GST control), the binding signal [2] is reported as 1.07 fold enrichment (6-mer frequency, TF over GST control) and the binding signal [3] is reported as 1.12 fold enrichment (6-mer frequency, TF over GST control). The binding signal [4] was 1.11 fold enrichment (6-mer frequency, TF over GST control), the binding signal [5] was 1.1 fold enrichment (6-mer frequency, TF over GST control) and the binding signal [6] was 1.07 fold enrichment (6-mer frequency, TF over GST control). The binding signal [7] was 1.06 fold enrichment (6-mer frequency, TF over GST control), the binding signal [8] was 1.03 fold enrichment (6-mer frequency, TF over GST control) and the binding signal [9] was 1.04 fold enrichment (6-mer frequency, TF over GST control).
For GATATC, the binding signal [1] was 1.55 fold enrichment (6-mer frequency, TF over GST control), the binding signal [2] was 1.6 fold enrichment (6-mer frequency, TF over GST control) and the binding signal [3] was 1.37 fold enrichment (6-mer frequency, TF over GST control). The binding signal [4] was 1.9 fold enrichment (6-mer frequency, TF over GST control), the binding signal [5] was 1.46 fold enrichment (6-mer frequency, TF over GST control) and the binding signal [6] was 1.44 fold enrichment (6-mer frequency, TF over GST control). The binding signal [7] was 1.4 fold enrichment (6-mer frequency, TF over GST control), the binding signal [8] was 1.58 fold enrichment (6-mer frequency, TF over GST control) and the binding signal [9] was 1.51 fold enrichment (6-mer frequency, TF over GST control).
For CTGACA, the binding signal [1] was 1.19 fold enrichment (6-mer frequency, TF over GST control), the binding signal [2] was 1.18 fold enrichment (6-mer frequency, TF over GST control) and the binding signal [3] was 1.2 fold enrichment (6-mer frequency, TF over GST control). For the same sequence, the binding signal [4] was 1.22 fold enrichment (6-mer frequency, TF over GST control), the binding signal [5] was 1.27 fold enrichment (6-mer frequency, TF over GST control) and the binding signal [6] was 1.32 fold enrichment (6-mer frequency, TF over GST control). For the same sequence, the binding signal [7] was 1.26 fold enrichment (6-mer frequency, TF over GST control), the binding signal [8] was 1.17 fold enrichment (6-mer frequency, TF over GST control) and the binding signal [9] was 1.24 fold enrichment (6-mer frequency, TF over GST control).
